Screen size: about 69,000 compounds; about 420 (0.61%) showed an effect of 50% or more. For the sample, strong results were picked, then their nearest neighbours and some compounds at random.
Target: T1, Histidine--tRNA ligase (Leishmania infantum) (UniProt A4I591)
T1 sequence (whole entry): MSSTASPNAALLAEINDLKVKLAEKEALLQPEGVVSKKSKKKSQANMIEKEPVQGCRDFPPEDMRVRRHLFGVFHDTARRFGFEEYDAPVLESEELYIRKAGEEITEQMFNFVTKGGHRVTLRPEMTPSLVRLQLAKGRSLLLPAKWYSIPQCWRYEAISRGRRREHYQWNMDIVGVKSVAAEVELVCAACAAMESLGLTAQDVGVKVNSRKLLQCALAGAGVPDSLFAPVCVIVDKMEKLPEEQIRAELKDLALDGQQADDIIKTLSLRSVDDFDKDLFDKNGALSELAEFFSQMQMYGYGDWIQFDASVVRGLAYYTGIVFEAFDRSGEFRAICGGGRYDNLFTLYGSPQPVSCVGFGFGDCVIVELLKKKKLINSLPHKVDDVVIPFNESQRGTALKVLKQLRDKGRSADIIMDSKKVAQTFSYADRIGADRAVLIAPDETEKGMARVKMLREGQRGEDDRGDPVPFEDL
Assay: Leishmania infantum Histidine tRNA synthetase (LdHisRS)
Type: functional
Set-up: scale not given: in the data most compounds retested in dose-response had high values
Conditions: 30 µM

Structure (SMILES) | Percent Effect
Brc1cccc(C2(CNCc3cc[nH]c3)CCOCC2)c1 | 40.9%
COc1cccc(N2CCN(Cc3ccc4occc4c3)CC2=O)c1 | 13.5%
Cn1cc(C(=O)N2C[C@@H]3CN(S(C)(=O)=O)CCO[C@@H]3C2)cn1 | 7.55%
Cc1ccoc1C(=O)N1CC[C@H]2[C@@H]1CCC(=O)N2c1cccnc1 | 23%
COc1ccc(CN2C[C@@H]3COC[C@@H](N4CCN(C)CC4)[C@@H]3C2)cc1 | 17%
c1ccc(Cn2cc(CNCC3CCCN3c3cccnn3)cn2)cc1 (stereo unspecified) | 53%
COc1ccc(CNC(=O)Nc2ccc(=O)n(C)c2)cc1 | 114%
O=C(NCC1CCCO1)c1nc2c(s1)CCCN2CC1CC1 (stereo unspecified) | 29.2%
CS(=O)(=O)N[C@@H]1CN(C(=O)c2cccnc2)[C@@H]2CCCO[C@@H]21 | 8.26%
CCCOc1ccc(C(=O)N2CC[C@H]3CC[C@@H](C2)N3)cc1Cl | 9.17%
COc1ccc2c(c1)CC(NCc1cccc(CO)c1)CC2 (stereo unspecified) | 15.4%
O=c1[nH]c2cc3c(cc2cc1CN1CCCC1c1ccccn1)OCO3 (stereo unspecified) | 14.5%
Cc1ccc(CN2CC[C@H]3[C@H]2CCN3S(C)(=O)=O)s1 | 20%
O=C(NCc1ccco1)[C@@H]1CC[C@@H]2[C@@H](CCN2CC2CC2)O1 | 23.3%
COc1ncccc1CN1C[C@@H]2COC[C@]2(COc2cccnc2)C1 | 20.5%
Cn1cc(C(C)(O)CNC(=O)c2cc(Br)cn2C)cn1 (stereo unspecified) | 25.5%

Structure (SMILES) | Percent Effect
COc1ncccc1C(=O)N1CC[C@H]2C[C@@H](c3noc(C)n3)O[C@@H]2C1 | 46.1%
CCn1nc2c(cc1=O)CN(Cc1nc(-c3cccs3)no1)CC2 | 25.9%
CC(C)NC(=O)C1Cc2nc(-c3ccsc3)sc2N1CC1CC1 (stereo unspecified) | 51.4%
CC(=O)N1CC[C@H]2CC(=O)N(C3CC3)CC[C@H]2C1 | 22.2%
CO[C@@H]1CC[C@H]2[C@H]1OCCN2C(=O)c1ccc(C)nc1 | 7.02%
CC(C)(C)c1cc(CN2C[C@H]3CC[C@@H]2CN(Cc2cscn2)C3)n[nH]1 | 11.5%
COc1ccc(-c2nc(CCNCc3ccncc3)co2)cc1 | 24.5%
O=C(c1ccncc1)N1CC[C@@H]2[C@@H](CC1)OCCN2c1cccnc1 | 17.5%
Cc1ccc2[nH]c(CO[C@H]3CN(C(=O)C4CC4)C[C@H]3F)nc2c1 | 4.05%
Cc1nc(CN2C[C@@H]3CN(C(=O)c4cccn4C)C[C@@H]3C2)cs1 | -1.92%
Cn1cc(Br)cc(NC(=O)CC2CCC2)c1=O | 103%
Cc1ncsc1CN1C[C@@H]2COC[C@]2(C(=O)NC2CC(F)(F)C2)C1 | 20%
Cc1cccc(Cl)c1NC(=O)Cn1cc(C(=O)O)ccc1=O | 18.3%
CCCn1nc2c(cc1=O)CN(CC1CCCCO1)CC2 (stereo unspecified) | 79.5%
COCCNC(=O)[C@H]1CC[C@@H]2[C@@H](CCN2S(C)(=O)=O)O1 | 22.9%

Reference: ChEMBL document CHEMBL3988442, “University of Dundee, Small-Polar-MMV Screening Library” (2021)
